Laboratory results published in PubChem BioAssay (NCATS).
Inconclusive results are not listed. Activity calls are given as the source filed them. Calls come from the whole dose curve; as a rule, active = well fitted inhibition curve with a large enough effect; inconclusive = small, poorly fitted or top-dose-only effect; inactive = flat fitted curve, though single readings scatter.

system: CRL-7250; experiment: Cytotoxic Profiling of Annotated Libraries Using Quantitative High-Throughput Screening (AID 1296008); details: Five cell lines viability, CellTiter-Glo ATP luminescence, 48-72 h; max response: hits give low values; note: nearly all actives have a fitted effect of over 60% in size
Outline: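 Cells exposed to compounds for 48 or 72 hr at 37 degrees Celsius. Viability read as ATP-coupled luminescence with CellTiter-Glo after 10 min at room temperature.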
% is set by controls: 0 for no effect and ±100 for the full control effect.

| Compound | max response | outcome |
| --- | --- | --- |
| N#Cc1cccc(-c2nc(-c3cccnc3)no2)c1 | -3.07% (inactive) |  |
| O=C(O)Cn1nnc(-c2ccc(CN(CCCCOc3ccc(CN4CCCC4)cc3)CCc3ccccc3)cc2)n1 |  | inactive |
| C/C(=C/CO)CC[C@H]1[C@]2(C)C[C@H](O)CC(C)(C)[C@H]2CC[C@]1(C)O | -3.5% (inactive) |  |
| O=C(/C=C/c1ccc(O)cc1)OCC1OC(O)C(OC2OC(CO)C(O)C(O)C2O)C(O)C1O (stereo not given) |  | inactive |
| CC1(C)C(=O)CCC2(C)C1C(O)C=C1COC(=O)C12O (stereo not given) | -15.2% (inactive) |  |
| C=C(CCO)C(=O)OCC1OCC(OC(=O)C(=C)CCO[C@@H]2O[C@H](CO)[C@@H](O)[C@H](O)[C@H]2O)C(O)C1O (stereo not given in full) | -6.14% (inactive) |  |
| CC1=C2C[C@H]3OC(=O)[C@H](O)[C@@]4(O)[C@@H](C)[C@@H](O)[C@H](O)C([C@@]2(C)[C@H](O)[C@@H](O)C1)[C@@]34C (stereo not given in full) | -2.09% (inactive) |  |
| COc1ccnc2[nH]cc(C(=O)C(=O)N3CCN(C(=O)c4ccccc4)CC3C)c12 (stereo not given) | 0.507% (inactive) |  |
| OC[C@@]1(O)CO[C@@H](OC[C@H]2O[C@@H](OCc3ccccc3)[C@H](O)[C@@H](O)[C@@H]2O)[C@@H]1O | 1.98% (inactive) |  |
| COc1ccc(/C=C/C(N)=O)cc1OC |  | inactive |
| CC(=O)OC(C)C(C)(O)C(=O)O[C@@H]1CC[C@]2(C)CC(=O)C(=C(C)C)C[C@H]2[C@]1(C)OC(C)=O (stereo not given in full) | -0.377% (inactive) |  |
| N[C@@H](CC(=O)Nc1ccc(Oc2cc(F)c(F)cc2Br)cc1)C(=O)O | -23% (inactive) |  |
| CC(=O)OC1C(CO)OC(O[C@H]2[C@H](OC(=O)[C@]34CCC(C)(C)C[C@H]3C3=CCC5[C@@]6(C)CC[C@H](O[C@@H]7O[C@H](C(=O)O)[C@@H](O)[C@H](O[C@@H]8OC[C@@H](O)[C@H](O)[C@H]8O)[C@H]7O[C@@H]7O[C@H](CO)[C@H](O)[C@H](O)[C@H]7O)[C@@](C)(C=O)C6CC[C@@]5(C)[C@]3(C)C[C@H]4O)O[C@H](C)[C@H](OC3OC(C)C(OC4OCC(O)C(O)C4O)C(O)C3O)[C@@H]2O)C(O)C1O (stereo not given in full) | -0.582% (inactive) |  |
| O=C(Nc1ccccc1)Nc1ccc(-c2ccc(C(=O)C3CCCC3C(=O)O)cc2)cc1 (stereo not given) | -3.37% (inactive) |  |
| Cn1c2ccc(NC(=O)c3ccccc3)cc2c(=O)n2nc(C(=O)O)cc12 |  | inactive |
| C[C@@H]1CCC2C(C)(C)[C@H](O)[C@H](O)C[C@]2(C)[C@@]12Cc1c(O)cc3c(c1O2)CN(CCCC(=O)O)C3=O (stereo not given in full) | -7.06% (inactive) |  |
| CC(C)=CCC[C@@](C)(O)[C@H]1CC[C@]2(C)[C@@H]1[C@H](O)CC1[C@@]3(C)CC[C@H](O[C@@H]4O[C@H](CO)[C@@H](O)[C@H](O)[C@H]4O[C@@H]4O[C@H](CO)[C@@H](O)[C@H](O)[C@H]4O)C(C)(C)[C@@H]3CC[C@]12C (stereo not given in full) | 4.67% (inactive) |  |
| CC1(C)CC[C@]2(C(=O)O[C@@H]3O[C@H](CO)[C@@H](O)[C@H](O)[C@H]3O)CC[C@]3(C)C(=CCC4[C@@]5(C)CC[C@H](O[C@H]6O[C@H](CO)[C@@H](O)[C@H](O[C@@H]7O[C@H](CO)[C@@H](O)[C@H](O)[C@H]7O)[C@H]6O)C(C)(C)C5CC[C@]43C)[C@@H]2C1 (stereo not given in full) | -1.95% (inactive) |  |
| COC(=O)[C@H](Cc1cccc(C(=N)N)c1)[C@@H](C)NC(=O)c1ccc(-c2cc[n+]([O-])cc2)cc1 | -2.22% (inactive) |  |
| C[C@@H]1CC[C@]2(C(=O)O[C@@H]3O[C@H](CO[C@@H]4O[C@H](CO)[C@@H](O)[C@H](O)[C@H]4O)[C@@H](O)[C@H](O)[C@H]3O)CC[C@]3(C)C(=CCC4[C@@]5(C)CC[C@H](O)[C@](C)(C(=O)O)C5CC[C@]43C)[C@@H]2[C@]1(C)O (stereo not given in full) |  | inactive |
| O=C(OC[C@H]1O[C@H](O[C@]2(CO)O[C@H](CO)[C@@H](O)[C@@H]2O)[C@H](O)[C@@H](O)[C@@H]1O)c1ccc(O)cc1 | -3.61% (inactive) |  |
| CC12CC34CC(O)C5C(CO)(CO)CC(=O)CC5(C)C3CC1C2C4 (stereo not given) | -4.91% (inactive) |  |
| CC(C)[C@](O)(c1ccc2cc(OC(F)F)c(OC(F)F)cc2c1)c1cn[nH]n1 |  | inactive |
| O=C(CCCCC1CCCCC1)N1CCC(c2cnc[nH]2)CC1 | -15.2% (inactive) |  |
| CNC(C)C(=O)NC(C(=O)N1CCCC1C(=O)Nc1cccc2ncccc12)C(C)C (stereo not given) |  | inactive |
